PubChem BioAssay
Values joined by “and” are separate entries in the source; they are usually repeats but may differ in a detail not shown here. Equal values may be shown once. Active and inactive are the calls of the source. Unless noted, how the calls were made is not given here.

Tests used:
[1] = circadian clock period modulators, cell-based, LOPAC library, luminescence reporter (AID 2774); details: circadian reporter cells, at 7 µM, actives lie on both sides;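 further: values are relative to mean of DMSO wells on each plate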
[2] = test system: Hepatitis C virus NS3 helicase; assay: HCV NS3 helicase inhibitors, primary screen, biochemical, fluorescence polarization, LOPAC1280 library (AID 687035; in the data active means inhibition above about 37%); details: Purified HCV NS3 helicase, Cy5-dT15 ssDNA binding fluorescence polarization; stronger effect = higher value; concentration not given here
[3] = Cy5 fluorescence quenching or enhancement artefacts, artefact control for HCV NS3 helicase inhibitor project, biochemical, LOPAC1280 (AID 687037); details: Cy5-DNA-NS3h complex fluorescence interference counterscreen
[4] = test system: Aerobactin synthetase IucA (Klebsiella pneumoniae); assay: IucA aerobactin synthetase inhibitors, biochemical, Tocris library, absorbance (AID 1345561); details: purified IucA enzyme assay, absorbance (OD) read-out; stronger effect = lower value;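 tested at 8 µM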;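 further: 100% = enzyme without compound and 0% = no enzyme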
[5] = sensitizers of A549 cells to miR-34 induction, primary screen, imaging, A549 dox-inducible miR-34, nuclei and caspase counts (AID 1347080;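 active means compounds whose cell count with miR-34 switched on is under 0.7 times the count with it off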); details: A549 miR-34 inducible, Hoechst nuclei count, 48 h
[6] = phospholipid biosynthesis inhibitors in animal cells, primary screen, cell-based, LOPAC library, screen 4 (AID 1347384); details: phospholipid biosynthesis inhibition screen, at 10 µM
[7] = viability rescue of complex I mutant cybrids, primary screen, cell-based, galactose medium, ATP luminescence (AID 1645843;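 active means z-score of at least 1.8 in each of two replicates, scored against plate mean and spread of sample wells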;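 further: positive z means more ATP and so rescue of galactose-driven cybrid death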); details: complex I mutant cybrid cells, 72 h, stronger effect = higher value
[8] = hESC survival regulators, cell-based (AID 493140); details: human embryonic stem cell survival screen; stronger effect = higher value;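 further: cells exposed to compounds for four days before counting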
[9] = liver-stage malaria parasite growth inhibition, primary screen, cell-based, HepG2, luciferase luminescence, HepG2 viability (AID 624349; in the data active means parasite load remaining mostly below about 12%, no sharp cut-off; inactive means mostly above about 10%;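 further: 100% = mean of DMSO negative control wells on the same plate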); details: P. berghei liver stage in HepG2, luciferase luminescence, concentration not given here; parasite load remaining: stronger effect = lower value; viability: measured here: HepG2 viability without parasites
[10] = survival rescue of mitochondrial mutant cells in low glucose, primary screen, MELAS cybrids, Rieske KO mouse fibroblasts, CellTiter-Glo (AID 1508586;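 active means mean z-score across replicates of 1.96 or higher in either the MELAS or the Rieske mutant cell line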;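 further: z relative to plate mean and SD of compound and empty wells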)
[11] = inhibitors of Cryptococcus chitosan production, flow cytometry, Cibacron Brilliant Red staining (AID 1347148); details: Cryptococcus neoformans chitosan, stronger effect = lower value; at 10 µM unless noted;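 further: compound exposure lasted three days at 37 degrees C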
[12] = stronger effect = lower value, cell number ratio, induced over uninduced
[13] = measured here: relative caspase fold change +Dox/-Dox
[14] = measured here: total cells with miR-34 induction, stronger effect = lower value
[15] = measured here: total cells without miR-34 induction
[16] = MELAS cybrid survival, CellTiter-Glo 48 h, stronger effect = higher value
[17] = Rieske KO mouse fibroblast survival, CellTiter-Glo 72 h

| Compound | period change [1] | inhibition [2] | fluorescence ratio (interference) [3] | remaining activity [4] | fold change [5, 12] | fold change [5, 13] | cell count [5, 14] | cell count [5, 15] | outcome [6] | z-score [7] | survival [8] | parasite load remaining [9] | viability [9] | z-score [10, 16] | z-score [10, 17] | fold fluorescence [11] |
| --- | --- | --- | --- | --- | --- | --- | --- | --- | --- | --- | --- | --- | --- | --- | --- | --- |
| CN=c1nc(-c2ccccc2)n(-c2ccccc2)s1 | -0.055 h (inactive) | 8% (inactive) | 1 (inactive) | 118% (inactive) | 0.91 (inactive) and 0.922 (inactive) | 1.06 and 0.764 | 3550 and 4090 | 3900 and 4440 | inactive | -1.38 (inactive) and -0.73 (inactive) | – | – | – | – | – | – |
| NC(N)=NC(N)=Nc1cccc(Cl)c1 | 0.15 h (inactive) | -4% (inactive) | 1 (inactive) | 77.4% (inactive) | 0.947 (inactive) and 0.85 (inactive) | 1.12 and 1.01 | 10300 and 7530 | 10900 and 8860 | inactive | -0.165 (inactive) and -0.935 (inactive) | – | – | – | – | – | – |
| CCCc1c(-c2ccc(O)cc2)nn(-c2ccc(O)cc2)c1-c1ccc(O)cc1 | 0.165 h (inactive) | -1% (inactive) | 1 (inactive) | 109% (inactive) | 1.09 (inactive) and 0.887 (inactive) and 1.03 (inactive) | 1.1 and 0.322 and 0.755 | 8030 and 5050 and 7250 | 7380 and 5690 and 7020 | inactive | 1.27 (inactive) and 1.6 (inactive) | – | – | – | – | – | – |
| N=C(N)SCCc1cnc[nH]1 | 0.045 h (inactive) | -3% (inactive) | 1 (inactive) | 120% (inactive) | 0.923 (inactive) and 0.986 (inactive) | 1.08 and 0.938 | 8720 and 7870 | 9460 and 7980 | inactive | 0.08 (inactive) and 0.435 (inactive) | – | – | – | – | – | – |
| COc1ccccc1N1CCN(CCCCN2C(=O)c3ccccc3C2=O)CC1 | 0.18 h (inactive) | -3% (inactive) | 1 (inactive) | 97.1% (inactive) | 1.11 (inactive) and 0.969 (inactive) | 1.56 and 0.971 | 9310 and 9300 | 8410 and 9600 | inactive | -0.155 (inactive) and -0.92 (inactive) | – | – | – | – | – | – |
| N#Cc1cc2nc(O)c(O)nc2cc1[N+](=O)[O-] | 0.03 h (inactive) | -1% (inactive) | 1 (inactive) | 114% (inactive) | 1.02 (inactive) and 0.856 (inactive) | 1.08 and 1.89 | 9680 and 8420 | 9500 and 9840 | inactive | 0.385 (inactive) and 0.185 (inactive) | – | – | – | – | – | – |
| Cc1nc2c(OCc3ccccc3)cccn2c1CC#N | -0.02 h (inactive) | 1% (inactive) | 1 (inactive) | 113% (inactive) | 1.04 (inactive) and 0.99 (inactive) | 1.18 and 1.15 | 9420 and 8410 | 9080 and 8490 | inactive | 1.07 (inactive) and 2.13 (inactive) | – | – | – | – | – | – |
| CC(=O)NNC(=O)N1Cc2ccccc2Oc2ccc(Cl)cc21 | -0.025 h (inactive) | -1% (inactive) | 1 (inactive) | 100% (inactive) | 0.965 (inactive) and 0.956 (inactive) | 0.954 and 0.9 | 10200 and 8650 | 10600 and 9060 | inactive | 1.17 (inactive) and 0.635 (inactive) | – | – | – | – | – | – |
| O=C(NCCNCC(O)COc1ccc(O)cc1)N1CCOCC1 (centres undefined) | -0.145 h (inactive) | – | – | 86.3% (inactive) | 0.933 (inactive) and 0.982 (inactive) and 0.986 (inactive) | 1.12 and 0.678 and 0.984 | 9570 and 9500 and 10300 | 10300 and 9670 and 10400 | – | 1.45 (inactive) and 0.315 (inactive) | 3.92 (inactive) | 67.2% (inactive) and 53.1% (inactive) | 92.7% and 101% | 0.558 (inactive) and 0.821 (inactive) | -0.323 and 0.721 | – |
| CC1(C)CCC(C)(C)c2cc(C(=O)Nc3ccc(C(=O)O)cc3)ccc21 | – | – | – | – | – | – | 5520 and 7570 | 5900 and 8080 | – | 1.25 (inactive) | 83.8 (inactive) | – | – | – | – | – |
| Cc1ccc(C(=O)Cn2c3c(sc2=N)CCCC3)cc1 | – | – | – | 107% (inactive) | – | – | – | – | – | -0.225 (inactive) | – | – | – | 1.05 (inactive) | -0.573 | 5.78 [at 174.6 µM] (inactive) |
| CN(C)CCCSC(=N)N | – | – | – | 105% (inactive) | 0.94 (inactive) and 0.947 (inactive) | 0.889 and 0.696 | 8690 and 7530 | 9240 and 7950 | – | -0.34 (inactive) | 12 (inactive) | 63.2% (inactive) | 78.8% | 0.388 (inactive) | -0.104 | – |
| Nc1ccc(-c2nc3ccc(-c4nc5ccc(N)cc5[nH]4)cc3[nH]2)cc1 | – | -5% (inactive) | 0.6 (active) | 107% (inactive) | 1.02 (inactive) and 0.968 (inactive) | 0.586 and 0.928 | 11200 and 10100 | 10900 and 10500 | inactive | 4.82 (active) and 5.54 (active) | – | – | – | – | – | – |
| Clc1ccc2c(c1)N=C(N1CCNCC1)c1ccccc1N2 | – | -2% (inactive) | 1 (inactive) | 102% (inactive) | 1.02 (inactive) and 0.994 (inactive) | 1.15 and 0.797 | 7100 and 7380 | 6990 and 7420 | inactive | -0.785 (inactive) and -0.84 (inactive) | – | – | – | – | – | – |
| CCCCCCC(=O)OC1CC(C)(C)NC(C)(C)C1 | – | -4% (inactive) | 0.9 (inactive) | 97.8% (inactive) | 0.999 (inactive) and 0.934 (inactive) | 0.562 and 1.2 | 9880 and 8660 | 9890 and 9270 | inactive | 0.56 (inactive) and 0.015 (inactive) | – | – | – | – | – | – |
| Cc1ccc([N+](=O)[O-])cc1S(=O)(=O)N(C)C | – | 0% (inactive) | 1 (inactive) | 93.4% (inactive) | 0.957 (inactive) and 0.856 (inactive) | 1.62 and 1.47 | 9070 and 7620 | 9480 and 8900 | inactive | 0.32 (inactive) and -0.31 (inactive) | – | – | – | – | – | – |
| CCc1ccc2c(-c3cccc(Cl)c3)nc(=O)n(CC)c2n1 | – | -2% (inactive) | 1 (inactive) | 124% (inactive) | 1.11 (inactive) and 0.913 (inactive) | 1.55 and 0.664 | 9380 and 8340 | 8460 and 9140 | inactive | 1.02 (inactive) and -0.175 (inactive) | – | – | – | – | – | – |
| Oc1cc2c(cc1O)CN(C(=S)NCCc1ccc(Cl)cc1)CCC2 | 0.035 h (inactive) | 0% (inactive) | 1 (inactive) | 72.4% (inactive) | – | – | – | – | inactive | -0.99 (inactive) and -1.23 (inactive) | – | – | – | – | – | 5.63 [at 132.7 µM] (inactive) |
